Experiment [1] in a line: compounds binding Alexa647 anti-His antibody – biochemical, small-molecule microarray, 635 nm fluorescence, artefact control for SMM control protein annotation, primary screen (AID 1128).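 Also: score merges feature fluorescence with signal-to-noise for each printed compound spot.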 The note with it: higher = more signal.
The subject of experiment [2] is Human papillomavirus type 1a E7 protein (residues 1-88). The experiment is described as follows: HPV1a E7 small-molecule binders, primary screen, biochemical, small-molecule microarray, residues 1-88, 635 nm (AID 1129). The note with it: small-molecule microarray binding, fluorescence 635 nm; higher = more signal.
Experiment [3] deals with Focal adhesion kinase 1 (Homo sapiens) (UniProt Q05397). The experiment is described as follows: PTK2 protein binding on printed compound slides – biochemical, small-molecule microarray, 635/667 nm fluorescence, BSA, DTT, primary screen (AID 1130).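 Also: composite of spot emission at 667 nm and signal to noise over triplicate slides.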 The note with it: 635 nm fluorescence, higher = more signal.
Chain of Focal adhesion kinase 1 (Homo sapiens) (Q05397 whole entry, looked up): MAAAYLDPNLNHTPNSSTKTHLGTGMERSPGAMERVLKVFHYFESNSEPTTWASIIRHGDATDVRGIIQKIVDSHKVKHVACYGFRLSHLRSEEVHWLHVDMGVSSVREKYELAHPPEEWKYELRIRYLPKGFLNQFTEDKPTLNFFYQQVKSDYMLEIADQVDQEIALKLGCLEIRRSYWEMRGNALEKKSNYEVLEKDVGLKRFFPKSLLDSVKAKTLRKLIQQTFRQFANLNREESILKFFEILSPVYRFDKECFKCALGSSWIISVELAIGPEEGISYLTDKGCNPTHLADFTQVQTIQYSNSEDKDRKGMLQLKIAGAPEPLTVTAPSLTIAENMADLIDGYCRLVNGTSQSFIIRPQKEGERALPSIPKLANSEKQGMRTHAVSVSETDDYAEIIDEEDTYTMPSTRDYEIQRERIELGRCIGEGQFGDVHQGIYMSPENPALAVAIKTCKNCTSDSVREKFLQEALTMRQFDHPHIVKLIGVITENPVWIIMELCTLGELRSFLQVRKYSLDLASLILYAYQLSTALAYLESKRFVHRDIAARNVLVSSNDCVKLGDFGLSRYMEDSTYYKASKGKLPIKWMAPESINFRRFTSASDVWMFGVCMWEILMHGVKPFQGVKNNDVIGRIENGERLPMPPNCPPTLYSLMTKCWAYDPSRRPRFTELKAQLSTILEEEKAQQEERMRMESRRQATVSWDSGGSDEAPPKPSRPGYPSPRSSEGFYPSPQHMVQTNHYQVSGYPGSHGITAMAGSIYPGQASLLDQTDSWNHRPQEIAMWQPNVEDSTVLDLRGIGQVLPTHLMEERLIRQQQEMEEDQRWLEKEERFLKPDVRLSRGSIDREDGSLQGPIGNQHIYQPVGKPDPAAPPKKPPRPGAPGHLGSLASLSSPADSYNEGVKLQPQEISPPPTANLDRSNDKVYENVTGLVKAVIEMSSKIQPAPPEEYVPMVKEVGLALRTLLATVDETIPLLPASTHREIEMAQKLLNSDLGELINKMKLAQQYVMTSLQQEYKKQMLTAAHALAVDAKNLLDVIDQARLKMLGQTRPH
In experiment [4] the test system is Fibrinogen (Alexa647-labelled). The experiment is described as follows: Alexa647-fibrinogen binding to printed small molecules – biochemical, small-molecule microarray, 635/667 nm fluorescence, artefact control for SMM control-protein annotation, profiling panel (AID 1131).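 Also: z-score merges 667 nm fluorescence with per-spot signal-to-noise over triplicate slides.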 The note with it: fibrinogen-A647 binding fluorescence, higher = more signal.
In experiment [5] the target is Follistatin (Homo sapiens) (UniProt P19883). Description: FST protein binding to printed compounds – biochemical, small-molecule microarray, 635/667 nm fluorescence, primary screen (AID 1132). The note with it: 635 nm fluorescence, higher = more signal.
Chain of Follistatin (Homo sapiens) (P19883 whole entry, looked up): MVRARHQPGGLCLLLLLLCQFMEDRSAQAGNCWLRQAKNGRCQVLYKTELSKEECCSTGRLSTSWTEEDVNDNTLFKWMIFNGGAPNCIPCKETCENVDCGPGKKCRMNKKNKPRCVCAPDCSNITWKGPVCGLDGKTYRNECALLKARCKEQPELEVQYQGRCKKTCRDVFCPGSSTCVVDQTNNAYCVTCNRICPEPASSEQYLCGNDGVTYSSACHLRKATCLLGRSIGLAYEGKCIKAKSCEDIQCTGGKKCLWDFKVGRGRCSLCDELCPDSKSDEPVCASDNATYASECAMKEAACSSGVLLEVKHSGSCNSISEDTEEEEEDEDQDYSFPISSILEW
In experiment [6] the target is Fibroblast growth factor 2 (Homo sapiens) (UniProt P09038). The experiment is described as follows: basic fibroblast growth factor binding to printed compounds – biochemical, small-molecule microarray, 635/667 nm fluorescence, primary screen (AID 1133). The note with it: FGF2, fluorescence 635/667, higher = more signal.
Chain of Fibroblast growth factor 2 (Homo sapiens) (P09038 whole entry, looked up): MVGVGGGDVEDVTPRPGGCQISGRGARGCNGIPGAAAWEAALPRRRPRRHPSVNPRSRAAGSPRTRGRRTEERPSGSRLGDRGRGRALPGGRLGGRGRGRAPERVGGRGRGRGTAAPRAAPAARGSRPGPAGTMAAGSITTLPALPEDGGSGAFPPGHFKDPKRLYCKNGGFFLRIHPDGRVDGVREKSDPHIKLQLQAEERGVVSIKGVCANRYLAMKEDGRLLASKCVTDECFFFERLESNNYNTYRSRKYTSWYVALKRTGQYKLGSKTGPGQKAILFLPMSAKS
Experiment [7] can be described thus: JC-1 mitochondrial potential readout, lung cancer cells – cell-based, A549, JC-1 fluorescence, basal, 24 h, 100 nL, profiling panel (AID 1138).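 Also: A549 lung adenocarcinoma cells under basal conditions with no added stimulus; test concentration not given here.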 The note with it: higher = more signal.
In the next experiment the test system is Lefty1. The experiment is described as follows: Lefty1 protein binding to printed compounds – biochemical, small-molecule microarray, 635/667 nm fluorescence, primary screen (AID 1139). The note with it: fluorescence 635/667, higher = more signal.
The test system of experiment [8] is wheat germ agglutinin (Triticum aestivum), Alexa647-labelled. The experiment is described as follows: Alexa647-WGA lectin binding to printed small molecules – biochemical, small-molecule microarray, 635/667 nm fluorescence, artefact control for SMM control-protein annotation, profiling panel (AID 1140).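 Also: score merges 667 nm feature emission with signal to noise over triplicate slides.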 The note with it: WGA-A647 binding, 635 nm fluorescence, higher = more signal.

Experiment [9] concerns the target Luciferin 4-monooxygenase (Photinus pyralis) (UniProt P08659). The experiment is described as follows: inhibition of purified Photinus pyralis luciferase – biochemical, luminescence, purified enzyme, 2006 set, primary screen (AID 1141).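 Also: cell-free assay with purified firefly luciferase at 100 ng per well in PBS; test concentration not given here.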 The note with it: purified firefly luciferase, SteadyGlo luminescence, 30 min; higher = more signal, called active from +8 up or from −8 down.

Experiment [10] relates to Wnt5a (protein binding on small-molecule microarray). Description: small molecules binding Wnt5a protein – biophysical, small-molecule microarray, 635/667 nm fluorescence, primary screen (AID 1142).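 Also: fluorescence read at 667 nm with signal to noise per printed feature.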 The note with it: 635 nm fluorescence, higher = more signal.
The nature of experiment [11]: ATP-based viability of Huh7 replicon cells – cell-based, CellTiter-Glo luminescence, basal, 48 h, cytotoxicity control for HCV replication inhibitor project, primary screen (AID 1143).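 Also: Huh7 hepatoma cells carrying a hepatitis C replication reporter with no stimulus; test concentration not given here.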 The note with it: higher = more signal, called active from +8 up or from −8 down. A general note: A replicon is a self-replicating genome or part of one, used to study replication in cells.

Experiment [12] is described as follows: Pseudomonas biofilm growth suppression – PAO1 strain, BacTiter-Glo luminescence, LB-PBS, primary screen (AID 1144). The note with it: P. aeruginosa PAO1 biofilm, 12 h, higher = more signal.
Experiment [13] is described as follows: basal CRE-LacZ reporter activity in PC12 – cell-based, unstimulated, primary screen (AID 1145). The note with it: no forskolin, luminescence, 4.5 h, higher = more signal, called active from +8 up or from −8 down.
A short description of experiment [14]: forskolin-driven CRE-LacZ activity in PC12 – cell-based, CRE-LacZ reporter, forskolin-stimulated, primary screen (AID 1146).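 Also: PC12 cells with 6xCRE LacZ reporter stimulated by forskolin 10 µM; beta-galactosidase reporter signal reflecting CREB driven transcription.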 The note with it: luminescence, 4.5 h, higher = more signal, called active from +8 up or from −8 down.
The target in experiment [15] is Streptavidin (Streptomyces avidinii) (UniProt P22629). Description: compounds binding control protein streptavidin – biophysical, small-molecule microarray, 635/667 nm fluorescence, artefact control for SMM compound annotation, primary screen (AID 1147).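 Also: signal reflects streptavidin binding to arrayed compounds as a control protein.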 The note with it: higher = more signal.
Chain of Streptavidin (Streptomyces avidinii) (P22629 whole entry, looked up): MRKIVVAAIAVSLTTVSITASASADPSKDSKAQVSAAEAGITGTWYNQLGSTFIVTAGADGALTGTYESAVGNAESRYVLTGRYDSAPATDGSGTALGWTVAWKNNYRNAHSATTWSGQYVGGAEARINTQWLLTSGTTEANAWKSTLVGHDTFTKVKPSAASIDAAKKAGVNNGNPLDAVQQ
Experiment [16] is described as follows: probe aInhba binding on compound microarray – biochemical, small-molecule microarray, 635/667 nm fluorescence, primary screen (AID 1148).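 Also: score merges 667nm spot fluorescence with signal-to-noise for antibody binding to printed compounds.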 The note with it: higher = more signal.
Experiment [17] has as its target Torsin-1A (Homo sapiens) (UniProt O14656). Description: TOR1A wild-type binding on microarray – cell lysate, small-molecule microarray, lysate, 635/667 nm, primary screen (AID 1149). The note with it: COS7 hTOR1A-WT lysate, 635 nm fluorescence, higher = more signal.
The target is the same in experiment [18]. Description: torsin A mutant lysate binding on microarrays – cell lysate, small-molecule microarray, COS7 lysate, 635/667 nm fluorescence, primary screen (AID 1150).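 Also: score pools 667 nm emission and signal to noise measuring lysate protein binding.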 The note with it: COS7 hTOR1A mutant lysate, 635 nm fluorescence, higher = more signal.
The test system of experiment [19] is Sonic hedgehog protein (Shh). Description: Sonic hedgehog microarray binding compounds – biochemical, small-molecule microarray, 635/667 nm fluorescence, primary screen (AID 1151).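 Also: Shh protein binding to compounds spotted on small-molecule microarray slides; score combines spot fluorescence intensity with signal-to-noise across triplicate slides.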 The note with it: 635 nm fluorescence, higher = more signal.

Active and inactive are the calls of the source. Unless noted, no rule for the calls is given here.

Chain of Torsin-1A (Homo sapiens) (O14656 whole entry, looked up): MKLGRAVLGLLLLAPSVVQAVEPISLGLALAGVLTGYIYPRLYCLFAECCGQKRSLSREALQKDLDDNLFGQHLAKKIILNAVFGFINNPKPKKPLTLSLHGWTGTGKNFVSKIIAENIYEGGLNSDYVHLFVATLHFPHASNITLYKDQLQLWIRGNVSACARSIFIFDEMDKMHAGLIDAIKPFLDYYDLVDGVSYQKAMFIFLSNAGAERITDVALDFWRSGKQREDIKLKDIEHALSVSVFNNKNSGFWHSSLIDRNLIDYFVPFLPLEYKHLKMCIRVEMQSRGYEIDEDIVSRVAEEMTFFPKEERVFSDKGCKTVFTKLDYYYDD
Chain of Luciferin 4-monooxygenase (Photinus pyralis) (P08659 whole entry, looked up): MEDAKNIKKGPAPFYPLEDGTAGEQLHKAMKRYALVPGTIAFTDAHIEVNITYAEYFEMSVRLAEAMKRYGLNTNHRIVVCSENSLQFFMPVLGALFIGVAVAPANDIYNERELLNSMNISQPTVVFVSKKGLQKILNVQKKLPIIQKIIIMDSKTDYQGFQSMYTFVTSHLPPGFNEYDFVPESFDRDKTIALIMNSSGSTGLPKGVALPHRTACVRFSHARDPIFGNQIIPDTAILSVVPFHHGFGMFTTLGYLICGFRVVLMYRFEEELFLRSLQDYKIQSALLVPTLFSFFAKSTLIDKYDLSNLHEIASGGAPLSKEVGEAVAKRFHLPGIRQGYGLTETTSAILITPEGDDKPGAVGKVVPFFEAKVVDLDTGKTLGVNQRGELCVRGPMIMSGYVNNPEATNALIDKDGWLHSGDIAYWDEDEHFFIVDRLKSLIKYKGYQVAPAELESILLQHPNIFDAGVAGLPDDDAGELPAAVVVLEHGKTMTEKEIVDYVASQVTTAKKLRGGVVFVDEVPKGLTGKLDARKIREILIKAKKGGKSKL

On to `CC(C)[C@@H](OCc1ccccc1)[C@H](C)C=NOC[C@@H](C)[C@H](OCc1ccccc1)C(C)C`, for which the composite z-score in experiment [1] is 0.0377; in experiment [2], 0.289; in experiment [3] it was 0.121; in [4] it was -0.0745; in experiment [5], 0.426; in experiment [6] it was 0.139. For the same molecule, the composite z-score in the experiment on Lefty1 was 0.595; in experiment [8] it was -0.0388; in [10], 0.187; in [15] it was 0.118; in experiment [16], -0.128; with Torsin-1A (Homo sapiens) [17], 0.256. The figures for the composite z-score (with Torsin-1A (Homo sapiens) [18]; in [19]) were 0.204 and 0.256, respectively. Besides, the z-score in experiment [7] was -0.753; in experiment [9] it was -0.11 (inactive); in [11] it was 0.459 (inactive); in experiment [12] it was 0.627 (inactive); in experiment [13] it was 0.471 (inactive); in experiment [14], -0.144 (inactive).

On to `CO[C@H]1O[C@H](CO)[C@@H](OC(=O)Nc2ccc3c(c2)OCO3)[C@H](OC(=O)Nc2ccccc2-c2ccccc2)[C@@H]1OC(=O)Nc1ccccc1-c1ccccc1`, for which the composite z-score turned out to be 1.84 in experiment [1]; 1.18 in [2]; 0.195 in [3]; 0.987 in experiment [4]; 1.14 in experiment [5]; 1.68 in [6]. The composite z-score turned out to be 0.186 in the experiment on Lefty1; 1 in [8]; 0.492 in experiment [10]; 1.08 in experiment [15]; 0.124 in [16]; 0.957 in the experiment with Torsin-1A (Homo sapiens) [17]. The composite z-score with Torsin-1A (Homo sapiens) [18] amounted to 1.17; in experiment [19], 0.672. In addition, the z-score was -0.604 in experiment [7]; -0.485 (inactive) in experiment [9]; -3.03 (inactive) in [11]; -0.176 (inactive) in experiment [12]; 0.54 (inactive) in experiment [13]; -0.528 (inactive) in experiment [14].

For the molecule `CN(C)C(=O)[C@@]1(Cc2ccccc2)N=C(c2ccc(OCCCO)cc2)O[C@H]1c1ccccc1CN=[N+]=[N-]`, the composite z-score in experiment [1] amounted to 3.27; in experiment [2], 1.25; in experiment [3] it was 0.254; in experiment [4] it was 1.02; in experiment [5], 1.37; in experiment [6] it was 1.18. Further, the composite z-score amounted to 0.485 in the experiment on Lefty1; 1.25 in experiment [8]; 1.45 in [10]; 1.5 in experiment [15]; 0.696 in experiment [16]; 0.526 with Torsin-1A (Homo sapiens) [17]. For the same molecule, the composite z-score with Torsin-1A (Homo sapiens) [18] was 1.79; in [19], -0.122. The z-score was 1.97 in experiment [7]; -0.088 (inactive) in experiment [9]; -2.26 (inactive) in experiment [11]; 0.456 (inactive) in experiment [12]; 0.974 (inactive) in experiment [13]; -0.55 (inactive) in experiment [14].

For `O=C1[C@H]2[C@H]3[C@H](O)[C@H](O)CC(=NOCc4ccccc4)[C@H]3CC[C@H]2C(=O)N1C[C@@H]1CCCO1`, the composite z-score in [1] was 0.216; in [2], 0.586; in experiment [3], -0.0074; in experiment [4], 0.953; in experiment [5], 0.393; in [6], 1.12. In addition, the composite z-score in the experiment on Lefty1 is 0.249; in [8] it was 0.352; in [10], 0.171; in experiment [15] it was 0.295; in [16], -0.0963; with Torsin-1A (Homo sapiens) [17], 0.95. In addition, the composite z-score was 0.119 with Torsin-1A (Homo sapiens) [18] and 0.135 in [19]. Also, the z-score was -0.877 in [7]; 0.949 (inactive) in [9]; -0.34 (inactive) in experiment [11]; 0.282 (inactive) in experiment [12]; -0.298 (inactive) in experiment [13]; -0.471 (inactive) in experiment [14].

In the case of `COc1ccc(COC(=O)NN=C2C[C@@H](O)[C@@H](O)[C@@H]3[C@@H]4C(=O)N(c5ccc(F)cc5F)C(=O)[C@@H]4CC[C@@H]23)cc1`, the composite z-score in [1] was 0.257; in experiment [2], -0.769; in [3] it was 0.0141; in experiment [4], 0.794; in experiment [5], -0.409; in experiment [6], -0.0007. In addition, the composite z-score in the experiment with Lefty1 is -0.291; in experiment [8] it was 0.744; in experiment [10] it was -0.207; in experiment [15], 0.509; in experiment [16] it was -0.0762; with Torsin-1A (Homo sapiens) [17], -0.372. The composite z-score was 0.389 in the experiment with Torsin-1A (Homo sapiens) [18] and -1.13 in experiment [19]. Also, the z-score was -0.604 in experiment [7]; 0.506 (inactive) in experiment [9]; 0.0335 (inactive) in [11]; 1.02 (inactive) in experiment [12]; 1.61 (inactive) in [13]; -0.0874 (inactive) in experiment [14].

Values taken from PubChem BioAssay.
